We go through 21 molecules from PubChem BioAssay (NCATS).

Structures are written as SMILES. Results filed as inconclusive are left out. Values without a mark were called inactive. Active and inactive are the calls of the source. The call rests on the fitted dose curve; in most records, active means well fitted curve in the direction sought with a large enough effect; inconclusive means small, poorly fitted or top-dose-only effect, or another doubt; inactive means no such curve, though single readings can be large; an effect the other way counts as inactive or inconclusive.

Experiment [1] addresses Rap guanine nucleotide exchange factor 3 (Homo sapiens) (UniProt O95398). Put plainly: Confirmatory qHTS for antagonist of cAMP-regulated guanine nucleotide exchange factor 3 (EPAC1) (AID 1645880). Further: nearly all actives have a fitted effect of over 55% in size. Further: potency means the concentration at half of the fitted maximal effect. The method in brief: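 Nucleotide exchange uses 100 nM EPAC1, 250 nM RAP1B-BODIPY-GDP and 50 uM GDP, with compounds in a concentration-titration series. After 5 min at room temperature, fluorescence (480 nm ex/540 nm em) is read every 5 min for 30 min. Data are normalized to control ATA and DMSO.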
(In general: Quantitative high-throughput screening tests each substance at several concentrations.)

For experiment [2] the target is unchanged. Put plainly: Confirmatory qHTS for agonist of cAMP-regulated guanine nucleotide exchange factor 3 (EPAC1) (AID 1645881).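 Further: EPAC1 catalysed release of BODIPY-GDP from Rap1B seen as fluorescence loss; 100% = effect of cAMP agonist control; nearly all actives have a fitted effect of over 75% in size.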
For experiment [3], the target named is Rap guanine nucleotide exchange factor 4 (Homo sapiens) (UniProt Q8WZA2). Put plainly: Confirmatory qHTS for agonist of cAMP-regulated guanine nucleotide exchange factor 4 (EPAC2) (AID 1645884).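 Further: nucleotide exchange releases bodipy-GDP from Rap1 and this lowers its fluorescence; on the % scale 0 is the no-effect control and ±100 the full control effect; nearly all actives have a fitted effect of over 65% in size.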
Rap guanine nucleotide exchange factor 4 (Homo sapiens), sequence (Q8WZA2 whole entry, looked up): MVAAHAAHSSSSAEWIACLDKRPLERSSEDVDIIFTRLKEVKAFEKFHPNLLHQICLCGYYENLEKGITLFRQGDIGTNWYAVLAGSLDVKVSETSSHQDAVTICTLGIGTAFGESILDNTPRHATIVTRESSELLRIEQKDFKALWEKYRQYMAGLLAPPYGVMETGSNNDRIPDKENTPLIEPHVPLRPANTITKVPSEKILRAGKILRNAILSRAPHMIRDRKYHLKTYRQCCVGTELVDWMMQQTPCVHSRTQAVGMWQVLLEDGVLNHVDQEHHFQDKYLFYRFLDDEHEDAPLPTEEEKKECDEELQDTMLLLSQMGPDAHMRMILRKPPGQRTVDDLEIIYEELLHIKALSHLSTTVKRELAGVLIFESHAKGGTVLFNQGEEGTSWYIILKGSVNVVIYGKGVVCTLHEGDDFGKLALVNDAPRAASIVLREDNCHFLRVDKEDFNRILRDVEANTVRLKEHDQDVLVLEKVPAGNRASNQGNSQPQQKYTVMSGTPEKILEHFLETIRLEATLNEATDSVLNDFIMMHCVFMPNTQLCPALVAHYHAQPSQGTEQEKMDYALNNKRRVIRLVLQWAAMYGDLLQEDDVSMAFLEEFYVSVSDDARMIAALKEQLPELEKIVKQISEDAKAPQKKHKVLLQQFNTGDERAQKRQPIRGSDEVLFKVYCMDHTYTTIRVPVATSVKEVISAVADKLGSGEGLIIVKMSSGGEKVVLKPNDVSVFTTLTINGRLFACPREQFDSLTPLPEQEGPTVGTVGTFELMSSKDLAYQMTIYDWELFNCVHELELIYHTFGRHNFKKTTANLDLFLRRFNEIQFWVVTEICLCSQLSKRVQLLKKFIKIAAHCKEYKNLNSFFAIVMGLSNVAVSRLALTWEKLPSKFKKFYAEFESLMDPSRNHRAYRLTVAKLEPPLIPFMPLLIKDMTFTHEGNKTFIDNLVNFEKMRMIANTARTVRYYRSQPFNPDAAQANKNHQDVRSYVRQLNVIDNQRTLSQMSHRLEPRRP
Experiment [4] shares this target. Put plainly: Confirmatory qHTS for antagonist of cAMP-regulated guanine nucleotide exchange factor 4 (EPAC2) (AID 1645885). Further: nearly all actives have a fitted effect of over 25% in size. Further: potency means the concentration at half of the fitted maximal effect. On activity change, negative = inhibition: on the % scale 0 is the no-effect control and ±100 the full control effect.
The target of experiment [5] is Rap guanine nucleotide exchange factor 3 (Homo sapiens) (UniProt O95398). Put plainly: Counterscreen qHTS for antagonist of cAMP-regulated guanine nucleotide exchange factor 3 (EPAC1) (AID 1645888).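 Further: fluorescence loss as bound BODIPY-GDP is released from Rap1B; % of control where 0% means no effect.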 The method in brief: (§1)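 Rap1B–BODIPY-GDP (250 nM) with 50 uM GDP; compounds pin-transferred to 9.74 nM–152 uM final (activator) or from 7.32 nM upwards (inhibitor). Fluorescence Ex/Em 480/540 nm read at 5 and 30 min, then after adding cAMP or buffer, at room temperature.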
Rap guanine nucleotide exchange factor 3 (Homo sapiens), sequence (O95398 whole entry, looked up): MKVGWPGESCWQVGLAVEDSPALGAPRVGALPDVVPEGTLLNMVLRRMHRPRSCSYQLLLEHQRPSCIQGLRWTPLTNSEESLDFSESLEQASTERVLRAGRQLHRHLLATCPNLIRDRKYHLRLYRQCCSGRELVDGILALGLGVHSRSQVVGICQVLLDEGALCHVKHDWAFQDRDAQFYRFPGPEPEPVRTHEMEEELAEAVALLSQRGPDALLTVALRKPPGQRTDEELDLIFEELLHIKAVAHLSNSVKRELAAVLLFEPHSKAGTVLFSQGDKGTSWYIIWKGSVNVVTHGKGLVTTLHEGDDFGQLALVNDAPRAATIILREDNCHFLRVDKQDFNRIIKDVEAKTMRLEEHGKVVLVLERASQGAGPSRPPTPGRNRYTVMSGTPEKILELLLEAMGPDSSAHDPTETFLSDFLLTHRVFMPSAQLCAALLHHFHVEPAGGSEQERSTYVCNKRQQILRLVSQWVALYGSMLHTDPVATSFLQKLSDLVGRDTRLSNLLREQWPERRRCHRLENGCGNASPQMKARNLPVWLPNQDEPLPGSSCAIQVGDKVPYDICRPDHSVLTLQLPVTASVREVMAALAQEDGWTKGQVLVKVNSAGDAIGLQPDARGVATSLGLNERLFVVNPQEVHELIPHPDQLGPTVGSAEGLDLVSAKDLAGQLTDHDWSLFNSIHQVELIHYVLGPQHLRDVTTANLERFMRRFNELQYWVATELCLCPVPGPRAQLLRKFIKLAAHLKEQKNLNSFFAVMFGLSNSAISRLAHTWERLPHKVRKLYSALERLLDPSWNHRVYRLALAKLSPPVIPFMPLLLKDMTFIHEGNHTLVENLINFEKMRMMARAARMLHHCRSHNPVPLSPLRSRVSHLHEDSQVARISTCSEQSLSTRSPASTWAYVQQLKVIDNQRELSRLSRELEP
(In general: A counterscreen serves to expose hits that act by an unwanted route or on another target.)

The target is the same in experiment [6]. The experiment can be described thus: Counterscreen qHTS for agonist of cAMP-regulated guanine nucleotide exchange factor 3 (EPAC1) (AID 1645889). Further: nearly all actives have a fitted effect of over 40% in size. Further: potency means the concentration at half of the fitted maximal effect. On activation: % of control where 0% means no effect. In a few lines:
as §1

For the molecule `O=C(NCCS(=O)(=O)N1CCN(c2cccc(Cl)c2)CC1)c1ccc2c(c1)OCO2`, the Potency result in experiment [1], in experiment [2], in experiment [3], in experiment [4], in experiment [5] and in experiment [6] was “inactive” each time.
With `C=CCCCN(Cc1ccccc1)S(=O)(=O)c1ccccc1Br`, the Potency entry in experiment [1], in experiment [2] and in experiment [4] was “inactive” throughout. The activation in experiment [3] was 1.87% [at 17.1 µM, percent relative to cAMP agonist control]; in experiment [6], 12.4% [at 30.8 µM]. Also, the activity change, negative = inhibition in experiment [5] is -1.46% [at 30.8 µM].
As to `Cc1ccc(NC(=O)N2CCN(c3nnc(C)c4c(C)n(-c5ccc(Cl)cc5)nc34)CC2)c(C)c1`, the Potency result in experiment [1], in experiment [2], in experiment [3], in experiment [4], in experiment [5] and in experiment [6] was “inactive” throughout.
Regarding `Cc1ccc(S(=O)(=O)N2C(c3ccc(Cl)c(Cl)c3)CC=C(C(=O)O)C2c2ccc(Cl)cc2)cc1` (stereo unspecified), the Potency in experiment [1] is 84.9 µM (active). The Potency result in experiment [2], in experiment [3], in experiment [4], in experiment [5] and in experiment [6] was “inactive” each time.
With `O=C(Nc1sc(-c2ccccc2)cc1C(=O)O)c1ccccc1`, the Potency in experiment [1] is 75.7 µM (active). Besides, the Potency result in experiment [2], in experiment [3], in experiment [4], in experiment [5] and in experiment [6] was “inactive” throughout.
Take `CC(=O)c1cccc(OC(=O)C2=CC=CN3CCS(=O)(=O)N=C23)c1`: the Potency entry in experiment [1], in experiment [2], in experiment [3], in experiment [4], in experiment [5] and in experiment [6] was “inactive” throughout.
`Cc1cc2ccccn2c1C(=O)c1ccc(Cl)cc1`: the Potency entry in experiment [1], in experiment [2], in experiment [3], in experiment [4] and in experiment [5] was “inactive” in each case. For the same molecule, the Potency in experiment [6] is 0.141 µM (active).
As to `O=C(O)C1CSC(c2ccco2)N1` (stereo unspecified), the Potency entry in experiment [1], in experiment [2] and in experiment [4] was “inactive” in each case. The activation in experiment [3] is 15.3% [at 17.1 µM, percent relative to cAMP agonist control]; in experiment [6] it was 2.32% [at 30.8 µM]. Also, in experiment [5], the activity change, negative = inhibition is -26.6% [at 30.8 µM].
With `CCC(C)Sc1c(C(C)C)cnc2c1c(=O)n(C)c(=O)n2C` (stereo unspecified), the Potency entry in experiment [1], in experiment [2], in experiment [3], in experiment [4], in experiment [5] and in experiment [6] was “inactive” in each case.
`COc1cccc(OC)c1C(=O)Nc1ccccc1Sc1ccccc1`: the Potency result in experiment [1], in experiment [2], in experiment [3], in experiment [4], in experiment [5] and in experiment [6] was “inactive” in each case.
For the molecule `CC1(C)CC(=O)C2=C(C1)c1c(ccc3ccccc13)NC2c1cc([N+](=O)[O-])cc([N+](=O)[O-])c1O` (stereo unspecified), the values for the Potency in experiment [1] and in experiment [4] were 9.53 µM (active) and 26.9 µM (active), respectively. The Potency entry in experiment [2], in experiment [3], in experiment [5] and in experiment [6] was “inactive” throughout.
`Cc1ccc(S(=O)(=O)N2[C@@H](c3ccc(Cl)c(Cl)c3)C(C(=O)O)=C[C@H]2CC2CCCC2)cc1`: in experiment [1], the Potency is 44.7 µM (active). Further, the Potency result in experiment [2] and in experiment [4] was “inactive” in each case. The activation was 11.3% [at 17.1 µM, percent relative to cAMP agonist control] in experiment [3] and 18.3% [at 30.8 µM] in experiment [6]. Moreover, the activity change, negative = inhibition in experiment [5] was -8.49% [at 30.8 µM].
On to `Cc1cc(C)c(C(=O)c2cccs2)c(C)c1`, for which the Potency entry in experiment [1], in experiment [2], in experiment [3], in experiment [4], in experiment [5] and in experiment [6] was “inactive” each time.
Regarding `Cc1nc2cc(NC(=O)CCS(=O)(=O)c3ccccc3)ccc2s1`, the Potency result in experiment [1], in experiment [2] and in experiment [4] was “inactive” in each case. Moreover, the activation is -6.47% [at 17.1 µM, percent relative to cAMP agonist control] in experiment [3] and 14.1% [at 30.8 µM] in experiment [6]. Further, the activity change, negative = inhibition in experiment [5] is -11.5% [at 30.8 µM].
As for `COc1ccc(CCNC(=O)CCc2nc3sc4c(c3c(=O)[nH]2)CCCC4)cc1`, the figures for the Potency in experiment [1] and in experiment [4] were 84.9 µM (active) and 4.78 µM (active), respectively. The Potency result in experiment [2], in experiment [3], in experiment [5] and in experiment [6] was “inactive” throughout.
`CN(C)C(=S)Oc1ccccc1-c1ccccc1OC(=S)N(C)C`: the Potency entry in experiment [1], in experiment [2], in experiment [3], in experiment [4], in experiment [5] and in experiment [6] was “inactive” in each case.
With `CCOc1ccc(NC(=O)CN(C)C(=O)c2cc3c(s2)CCC3)cc1OCC`, the Potency in experiment [1] is 37.9 µM (active). The Potency result in experiment [2], in experiment [3], in experiment [4], in experiment [5] and in experiment [6] was “inactive” each time.
For the molecule `COC(=O)c1sc(-c2ccc(C(C)(C)C)cc2)cc1NC(=O)c1ccccc1C(=O)O`, the Potency in experiment [1] was 50.1 µM (active). The Potency result in experiment [2] and in experiment [4] was “inactive” in each case. In addition, the activation is 5.26% [at 17.1 µM, percent relative to cAMP agonist control] in experiment [3] and 9.25% [at 30.8 µM] in experiment [6]. Besides, the activity change, negative = inhibition in experiment [5] is -19.7% [at 30.8 µM].
As for `Cc1ccc(/C=C/C(=O)Nc2ccc(S(=O)(=O)Nc3cc(C)nc(C)n3)cc2)cc1`, the Potency result in experiment [1], in experiment [2], in experiment [3], in experiment [4], in experiment [5] and in experiment [6] was “inactive” throughout.
As for `N#C/C(=C\c1cn(Cc2ccc(C#N)cc2)c2ccccc12)C(=O)NCc1cccs1`, the Potency result in experiment [1], in experiment [2] and in experiment [4] was “inactive” each time. The activation in experiment [3] is 8.48% [at 17.1 µM, percent relative to cAMP agonist control]; in experiment [6], 15.9% [at 30.8 µM]. Moreover, the activity change, negative = inhibition in experiment [5] was 7.4% [at 30.8 µM].
For `CN(C)c1ccc(/C=C/c2nc3ccccc3c(=O)n2-c2ccc(C(=O)O)cc2)cc1`, the Potency in experiment [1] is 75.7 µM (active); in experiment [4], 67.5 µM (active); in experiment [6], 39.8 µM (active). The Potency result in experiment [2], in experiment [3] and in experiment [5] was “inactive” in each case.
